From PubChem
BoNT A protease: blocks Botulinum neurotoxin A light chain protease. multiplex microsphere protease substrate cleavage, flow cytometry. inhibition, % at 10 µM. 360,000 tested, 0.17% active. AID 588499; further: plate controls were buffer without enzyme for full effect and enzyme alone for no effect
Anthrax LF prot: inhibitors of Bacillus anthracis lethal factor protease; P15917; multiplex microsphere protease cleavage assay, LF; inhibition, % at 10 µM; 360,000 tested, 0.12% active; further: plate controls were buffer without enzyme for full effect and enzyme alone for no effect
Target sequence (P15917 whole entry, looked up): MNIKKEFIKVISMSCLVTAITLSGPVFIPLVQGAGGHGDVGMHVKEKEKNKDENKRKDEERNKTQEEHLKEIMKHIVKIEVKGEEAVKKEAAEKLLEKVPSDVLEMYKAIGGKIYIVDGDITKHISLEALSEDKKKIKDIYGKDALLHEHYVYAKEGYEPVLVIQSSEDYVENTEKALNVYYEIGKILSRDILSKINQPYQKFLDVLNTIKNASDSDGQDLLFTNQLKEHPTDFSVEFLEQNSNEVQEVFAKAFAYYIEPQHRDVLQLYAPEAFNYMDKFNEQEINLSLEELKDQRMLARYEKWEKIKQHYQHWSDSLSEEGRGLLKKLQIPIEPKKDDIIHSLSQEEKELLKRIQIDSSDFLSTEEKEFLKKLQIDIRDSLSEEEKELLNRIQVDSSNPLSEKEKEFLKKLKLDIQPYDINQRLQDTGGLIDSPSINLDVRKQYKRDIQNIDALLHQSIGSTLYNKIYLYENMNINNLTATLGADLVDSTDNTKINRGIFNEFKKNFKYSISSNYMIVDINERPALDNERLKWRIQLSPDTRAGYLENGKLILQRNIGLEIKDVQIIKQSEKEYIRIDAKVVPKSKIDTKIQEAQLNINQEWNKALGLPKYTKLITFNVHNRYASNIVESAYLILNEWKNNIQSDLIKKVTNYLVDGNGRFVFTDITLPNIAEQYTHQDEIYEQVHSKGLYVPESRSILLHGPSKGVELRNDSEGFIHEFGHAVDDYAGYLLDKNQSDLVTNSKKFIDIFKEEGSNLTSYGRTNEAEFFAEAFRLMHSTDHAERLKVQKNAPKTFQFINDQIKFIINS
BoNT-F LC inh: inhibitors of Botulinum neurotoxin F light chain protease. Multiplex microsphere protease cleavage assay, flow cytometry. inhibition, % at 10 µM. 360,000 tested, 0.22% active. AID 588497; in the data active means inhibition above about 35%, passing the limit was not always enough; inconclusive means no clear call, values can overlap the other calls; further: plate controls were buffer without enzyme for full effect and enzyme alone for no effect
Vc quorum ag: quorum light induction in luxS cqsA deficient V. cholerae; V. cholerae BH1578 lux reporter, luminescence, 6 h; activation, % at 18.7 µM; 350,000 tested, 0.16% active; AID 588436; in the data active means activation mostly above about 9.7%, no sharp cut-off; inconclusive means no clear call, values can overlap the other calls; inactive means mostly below about 3.7%
Autofluor counter: flagged as autofluorescent in microsphere protease counterscreen. compound autofluorescence counterscreen, microsphere flow cytometry; hits give high values. fluorescence intensity (test concentration not listed). 360,000 tested, 3.1% active. AID 624483; in the data active means fluorescence intensity above about 16000; inconclusive means no clear call, values can overlap the other calls
* hit, by the source's call; i = inactive; u = inconclusive; x = no result shown. Compounds with a hit are over-represented: about 3.5% of the library has one in this group of screens. Unless noted, no stated cut-off is given here; in the data, active means inhibition above about 30%; inconclusive means no clear call, values can overlap the other calls; inactive means below that.

SMILES | BoNT A protease | Anthrax LF prot | BoNT-F LC inh | Vc quorum ag | Autofluor counter
Cc1cccc(C(=O)NNC(=O)c2ccc(Cl)cc2)c1O | 1 | 5 | 7 | 50* | 2818
CCCCC(=O)N/N=C(/C)C1=C(C)C(C)(C)OC1=O | 0 | -2 | -5 | 0 | 4490
Cc1ncc([N+](=O)[O-])n1CC(=O)N/N=C/c1ccccc1F | -1 | -1 | 1 | 0 | 3260
O=C(Nc1cccc([N+](=O)[O-])c1)c1ccc2nc(N3C(=O)CCC3=O)sc2c1 | u | 0 | -8 | i | 21930*
CCSc1nnc(-c2cc(Br)ccc2N)c(=O)[nH]1 | 1 | 1 | -3 | 0 | 2107
CCOC(=O)c1c(C)c(C(=O)NCc2cccnc2)c(C)n1CC | u | 2 | 1 | -1 | 20195*
O=C(O)CN(Cc1ccccc1)S(=O)(=O)c1ccc(F)cc1 | -3 | 1 | -6 | 2 | 20545*
CCN(Cc1ccccc1)S(=O)(=O)c1ccc(C(=O)N(CCCN(C)C)c2nc3c(C)c(C)ccc3s2)cc1 | -1 | -6 | -4 | i | 4629
CCOC(=O)N1CCN(C(=O)COc2ccc3c(c2)C(=O)CC(C)(C)O3)CC1 | -1 | -2 | -9 | -4 | 4941
CCN(C(=O)CSc1nc2nc(C)cc(C)n2n1)c1ccccc1 | 1 | 0 | 5 | -1 | 10259
CSCCC(NS(=O)(=O)c1ccccc1F)C(=O)NCCCn1nc(C)cc1C (stereo unspecified) | 0 | 0 | 3 | -6 | 5902
Cn1ccc2c(-c3cccnc3)cc3c(c21)C1CCC3O1 (stereo unspecified) | 1 | -8 | -3 | x | 4522
CC(=O)SCCC(=O)Nc1ccccc1 | u | 3 | 17 | -1 | 17839*
Cc1nc(SCc2cccc(F)c2)[nH]c(=O)c1C#N | u | -3 | 4 | -1 | 22061*
COc1ccc(N2CCN(C(=O)Cc3ncc(C(F)(F)F)cc3Cl)CC2)cc1 | 0 | -3 | -2 | i | 23985*
CCN(C(=O)CCS(=O)(=O)c1cccc2nonc12)c1ccc(C)c(C)c1 | 0 | 2 | 0 | 0 | 5123
Cc1nnc(NC(=O)CSc2nnc3scc(-c4ccc(C)c(C)c4)n23)s1 | 0 | 2 | 3 | 0 | 11142
O=C(Nc1ccc(N2CCCCC2)cc1)c1ccc2c(c1)OCCO2 | u | -3 | -2 | i | 23082*
O=C(NCCc1ccccc1)C1CCCN(C(=O)NC2CCCCC2)C1 (stereo unspecified) | u | -4 | 1 | i | 22227*
COc1cccc(NC(=O)N2CCN(C(=O)C(Cc3ccc(OC)c(OC)c3)NC(C)=O)CC2)c1 (stereo unspecified) | u | -7 | 13 | -3 | 18405*
O=C(CCCN1C(=O)c2ccccc2C1=O)Oc1ccc(F)cc1 | -1 | -1 | -3 | -2 | 23354*
CN(C(=O)COC(=O)C(C)(C)Oc1ccc(Cl)cc1)c1c(N)n(Cc2ccccc2)c(=O)[nH]c1=O | 0 | 1 | 2 | -1 | u
CC(C)OCCCNC(=O)c1ccc(CS(=O)(=O)Cc2ccccc2F)o1 | 0 | -2 | 0 | 0 | 20731*
C=C(C)COc1ccc2oc(C)c(C(=O)OCCOC)c2c1 | u | -4 | -4 | 1 | 24480*
O=C(c1ccc(S(=O)(=O)N2CCOCC2)cc1)N1CCN(c2cccc(Cl)c2)CC1 | -3 | -5 | -4 | i | 24247*
SMILES | BoNT A protease | Anthrax LF prot | BoNT-F LC inh | Vc quorum ag | Autofluor counter
O=c1[nH]c(C2CCCN(S(=O)(=O)c3ccccc3)C2)nc2c1nnn2Cc1ccccc1 (stereo unspecified) | 2 | -1 | 2 | 3 | 22466*
COc1ccc2c(c1)CCc1c(C(=O)NCc3ccco3)noc1-2 | u | -4 | -3 | i | 24173*
CCCCCC1CC(CC#CCN2CCOCC2)C(=O)O1 (stereo unspecified) | 4 | -1 | 6 | -1 | 21965*
C=CCN=C(NC#N)SCC(=O)c1cccc(OC)c1 | u | -2 | -8 | -2 | 22163*
COc1ccc(C)cc1NCc1cccc(OC)c1OC | 1 | -3 | -2 | i | 22091*
COc1ccc(CCNC(=S)Nc2ccc(S(=O)(=O)Nc3ncccn3)cc2)cc1OC | 0 | -2 | 1 | -1 | 6140
CC(C)(C)CC(=O)Nc1nnc(SCC(=O)N2CCCCC2)s1 | -3 | 11 | 3 | 0 | 3504
Cc1cc(/C=N\NC(=O)CC(=O)NC2CCCCC2)c(C)n1-c1ccc(Cl)c(Cl)c1 | -3 | -3 | -4 | 0 | 24080*
Cc1c(Br)ccc(NC(=O)c2ccccc2[N+](=O)[O-])c1C | 1 | 2 | 0 | 0 | 2020
CCOC(=O)c1c(NC(=O)CSc2nnc(Cc3ccccc3)o2)sc(C(C)=O)c1C | u | -3 | -11 | i | 18103*
Cc1csc(NC(=O)C2CCCN2C(=O)Oc2ccccc2)n1 (stereo unspecified) | 0 | 4 | 1 | i | 22986*
CCOc1cc(C2NC(=O)NC(C)=C2C(=O)NCc2ccccc2)c(Cl)cc1O (stereo unspecified) | 0 | 0 | 1 | 0 | 20868*
CCNC(=O)C1(C)CCN1Cc1cc(-c2ccccc2)n(C)n1 (stereo unspecified) | 0 | -1 | -1 | i | 3462
COc1ccc(CCNS(=O)(=O)c2cccc(F)c2)cc1OC | 2 | -1 | 1 | i | 15520
O=C(NCc1ccccc1)c1ccccc1NC(=O)C1CCCCC1 | -1 | -4 | -1 | -1 | 4425
COCCCNC(=O)c1nc2ccccc2c(=O)n1NC(=O)Nc1c(Cl)cccc1Cl | -4 | 6 | -5 | i | 3107
COc1ccccc1-c1noc(-c2ccccc2C(=O)Nc2ccccc2)n1 | 1 | -1 | 5 | i | 4282
CCNC(=O)CSc1nnc(-c2ccccc2Br)n1-c1cccc(C(F)(F)F)c1 | 1 | -1 | 3 | 0 | 2126
COc1ccc(NC(=O)CSc2ncn(-c3ccccc3)n2)cc1Cl | 5 | -14 | 5 | -1 | 19084*
S=C(Nc1ccc(Cl)cc1)N1CCN(C2CCCCC2)CC1 | 1 | 0 | 0 | -2 | 21880*
Cc1cc2c3c(c1)C1(C(=O)N3C(C)(C)CC2C)C(C#N)=C(N)OC2=C1C(=O)CC(C)(C)C2 (stereo unspecified) | 0 | -4 | 3 | i | 2792
O=C(Nc1ccc2c(c1)OCO2)c1cc2nc(C3CC3)cc(C(F)(F)F)n2n1 | 0 | -2 | -11 | 0 | 9919
Cc1c(C(=O)C(=O)N2CCN(Cc3ccc4c(c3)OCO4)CC2)c2ccccc2n1C | 0 | -3 | -7 | i | 4857
CCc1ccc2c(c1)CCCN2C(=O)c1ccccc1C(=O)O | 4 | -1 | -4 | i | 19882*
